For 38 compounds, growth inhibition results are on record in PubChem BioAssay (NCI).

This is part of a sample that, as a whole, favours compounds with a hit. Of some 79,000 tested, about 15% had one in any assay. A number with no mark means an inactive call. Calls of active or inactive are those of the source. No stated cut-off is given here; in the data, active means growth inhibition above about 70%; inactive means the rest. Where a SMILES comes first, the peptide text is derived from it. The star is where a group is joined. Fmoc = O=C(OCC1c2ccccc2-c2ccccc21)*; OBn = c1ccc(CO*)cc1; tBu = CC(C)(C)*

A short description of experiment [1]: NCI Yeast Anticancer Drug Screen. Data for the rad50 strain (AID 155).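 Further: 0% = growth of vehicle-only cultures of the same strain.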 The settings on record: S. cerevisiae rad50 strain growth inhibition; at 50.0 µM; stronger effect = higher value. In a few lines: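 Inhibition values express reduced yeast growth in compound-treated cultures relative to vehicle-treated controls.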
Experiment [2] is described as follows: NCI Yeast Anticancer Drug Screen. Data for the mec2-1 strain (AID 157). Conditions: S. cerevisiae mec2-1 strain, at 50.0 µM, stronger effect = higher value. The method in brief:
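Using mec2-1 yeast: add compound, measure growth, express inhibition versus vehicle-treated cultures.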

A short description of experiment [3]: NCI Yeast Anticancer Drug Screen. Data for the sgs1 mgt1 strain (AID 161).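 Further: 0% = growth of cultures given vehicle only.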 The settings on record: S. cerevisiae sgs1 mgt1 strain, at 50.0 µM, stronger effect = higher value. In a few lines: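 This yeast growth screen uses a strain with defined DNA-repair lesions; compound-treated growth is compared with vehicle-treated growth.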
A short description of experiment [4]: NCI Yeast Anticancer Drug Screen. Data for the cln2 rad14 strain (AID 165).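 Further: 0% = growth equal to vehicle treated cultures.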 The settings on record: S. cerevisiae cln2 rad14 strain, at 50.0 µM, stronger effect = higher value. The method in brief: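 Yeast strain cln2 rad14, bearing defects in cell cycle control and DNA repair, serves as the test system; values reflect growth inhibition compared with vehicle.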
Experiment [5] is described as follows: NCI Yeast Anticancer Drug Screen. Data for the bub3 strain (AID 167). Conditions: S. cerevisiae bub3 mutant strain, at 50.0 µM, stronger effect = higher value. The method in brief:
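Steps: expose the mutant yeast strain to compound; grow alongside vehicle-treated cultures; measure growth; express inhibition against the vehicle cultures.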

Experiment [6] in a line: NCI Yeast Anticancer Drug Screen. Data for the mlh1 rad18 strain (AID 175). Conditions: S. cerevisiae mlh1 rad18 strain growth inhibition; at 50.0 µM; stronger effect = higher value. In a few lines: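 Steps: expose repair-defective yeast to compound; measure growth; express inhibition against vehicle-treated controls.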

For `Cc1ccnc2c1NC(=O)c1cccnc1N2C1CC1`, the growth inhibition in experiment [1] is 2.35%; in experiment [2], -1.95%; in experiment [3] it was -8.6%; in experiment [4], -9.35%; in experiment [5] it was 6%; in experiment [6], 20.8%.
For `O=c1cc(Cl)ncn1C1OC(CO)C(O)C1O` (stereo not drawn), the growth inhibition in experiment [1] is -17%; in experiment [2] it was -21.1%; in experiment [3], -27.6%; in experiment [4], -14.3%; in experiment [5], -27.6%; in experiment [6] it was -25.3%.
For `O=[N+]([O-])c1ccc(-n2cccc2)cc1`, the growth inhibition in experiment [1] is -0.55%; in experiment [2] it was 20%; in experiment [3], -0.55%; in experiment [4], 44.4%; in experiment [5] it was -0.75%; in experiment [6] it was -7.2%.
As for `COc1cc(-c2cc(=O)c3c(OC)c(OC)c(OC)cc3o2)c(OC)c(OC)c1OC`, the growth inhibition is 38% in experiment [1]; 10.6% in experiment [2]; 3.05% in experiment [3]; -12.9% in experiment [4]; -6.15% in experiment [5]; -36.8% in experiment [6].
Regarding `CCN(CC)C(COC(=O)Nc1ccccc1)COC(=O)Nc1ccccc1`, the growth inhibition in experiment [1] was 1.85%; in experiment [2] it was -2.3%; in experiment [3], 0.6%; in experiment [4], -13.8%; in experiment [5], -18.9%; in experiment [6], 3.05%.
Consider `CO[C@@H]1O[C@H](C(=O)c2ccccc2)[C@H]2OC(C)(C)O[C@@H]12`, for which the growth inhibition in experiment [1] is -5%; in experiment [2] it was -10.7%; in experiment [3] it was 28.3%; in experiment [4] it was 8.7%; in experiment [5], 19.1%; in experiment [6], 16.3%.
As to `COCn1ccnc1C(=O)c1ccccc1`, the growth inhibition in experiment [1] is -11.4%; in experiment [2] it was -13.8%; in experiment [3], -9.65%; in experiment [4], -27.1%; in experiment [5], -7.25%; in experiment [6], -5.15%.
For `O=C1c2ccccc2C(=O)N1N1C(=O)C2C3CCC(O3)C2C1=O` (stereo not drawn), the growth inhibition was 12.8% in experiment [1]; 0.4% in experiment [2]; 12.9% in experiment [3]; 15.9% in experiment [4]; 17.5% in experiment [5]; 9.3% in experiment [6].
Regarding `O=C(OCCN1C(=O)c2cccc3c(Br)ccc(c23)C1=O)OCc1ccccc1`, the growth inhibition in experiment [1] is 86.2% (active); in experiment [2] it was 48.5%; in experiment [3], 60.1%; in experiment [4], 49.4%; in experiment [5], 61.7%; in experiment [6] it was 70.3% (active).
In the case of `O=c1oc2ccccc2cc1-n1nnc2ccccc21`, the growth inhibition in experiment [1] is -2.65%; in experiment [2], 11.1%; in experiment [3], 18.9%; in experiment [4] it was 2%; in experiment [5], 16.1%; in experiment [6], 21%.
As to `Nc1cn(C2CC(O)C(CO)O2)c(=O)[nH]c1=O` (stereo not drawn), the growth inhibition was 0% in experiment [1]; -1.9% in experiment [2]; -2.5% in experiment [3]; 1% in experiment [4]; -4.4% in experiment [5]; -9.05% in experiment [6].
Turning to `CCN(Cc1ccccc1)c1ccccc1C`, the growth inhibition is 12% in experiment [1]; -6.85% in experiment [2]; 10.8% in experiment [3]; 0% in experiment [4]; 7.65% in experiment [5]; 1.45% in experiment [6].
With `c1nnc2c3c4c(sc3ncn12)CCCC4`, the growth inhibition is 0.4% in experiment [1]; -5.05% in experiment [2]; 2.4% in experiment [3]; -24.7% in experiment [4]; -0.1% in experiment [5]; 4.55% in experiment [6].
As to `CCCCCCC(C)C(C#N)C(=O)OCC` (stereo not drawn), the growth inhibition is -11.8% in experiment [1]; -11.8% in experiment [2]; -26.1% in experiment [3]; -4.15% in experiment [4]; -16.6% in experiment [5]; -14.3% in experiment [6].
In the case of `COc1ccc2c(c1)CCC1=C2CCC(C(=O)O)C1(C)C(=O)O` (stereo not drawn), the growth inhibition is 1.9% in experiment [1]; -3% in experiment [2]; 9.25% in experiment [3]; 4.15% in experiment [4]; -4.25% in experiment [5]; -25.4% in experiment [6].
Take `Cc1nn(C(=O)c2c(-c3ccccc3)noc2C)c(C)c1N=Nc1cc(C(F)(F)F)cc(C(F)(F)F)c1`: the growth inhibition in experiment [1] was -6.2%; in experiment [2], -8.85%; in experiment [3], -2.9%; in experiment [4], 20.5%; in experiment [5] it was -2.7%; in experiment [6], 0.6%.
With `COc1ccc(/C=C\c2cccc(Cl)c2)cc1`, the growth inhibition in experiment [1] was 21.6%; in experiment [2], -25.1%; in experiment [3] it was 3.3%; in experiment [4] it was -8.95%; in experiment [5] it was -13.3%; in experiment [6], 6.4%.
Take `c1ccc(CN(CCNc2ccccc2)c2ccccc2)cc1`: the growth inhibition in experiment [1] was 13.2%; in experiment [2], 48.4%; in experiment [3], 46.2%; in experiment [4] it was 5.1%; in experiment [5], 50.6%; in experiment [6], 3.7%.
As to `COC(=O)C1OC(O[C@H]2CC[C@]3(C)[C@H]4CC=C5[C@@H]6CC(C)(C)CC[C@]6(C(=O)OC)[C@H](O)C[C@@]5(C)[C@]4(C)CC[C@H]3C2(C)C)C(O)C(O)C1O` (stereo partly drawn), the growth inhibition in experiment [1] was 14.4%; in experiment [2], 37.6%; in experiment [3], 26.6%; in experiment [4], 26.4%; in experiment [5], 21.4%; in experiment [6], 33.4%.
On to `CN1CCN(CCCN2CC(=O)N3Cc4ccccc4CN3C(=O)C2)CC1`, for which the growth inhibition is -26.6% in experiment [1]; -1.35% in experiment [2]; -9.45% in experiment [3]; 1% in experiment [4]; 5.15% in experiment [5]; -3% in experiment [6].
For the compound `CCc1cccc(C(=O)NCCN(C)C)c1[N+](=O)[O-]`, the growth inhibition in experiment [1] is -10.4%; in experiment [2] it was -17.9%; in experiment [3], -12.2%; in experiment [4] it was 22%; in experiment [5], -11.9%; in experiment [6], -5%.
Take `CCOC(=O)c1c[nH]c(C(=O)OCC)c1C`: the growth inhibition in experiment [1] is 14.4%; in experiment [2], 6.6%; in experiment [3] it was 4.2%; in experiment [4] it was -59.9%; in experiment [5], -4.5%; in experiment [6] it was 14.2%.
In the case of `CCc1ccc(/C(C#N)=C/c2cccc3ccccc23)cc1`, the growth inhibition in experiment [1] was 2.45%; in experiment [2] it was -11.1%; in experiment [3], -0.6%; in experiment [4], -1.9%; in experiment [5] it was 4.05%; in experiment [6], -5.25%.
As to `COC(=O)CCNC(=O)OCc1ccccc1`, the growth inhibition in experiment [1] is 14.6%; in experiment [2], 30%; in experiment [3] it was -16.7%; in experiment [4] it was 26.6%; in experiment [5], -49.6%; in experiment [6] it was -75%.
Regarding `CC(=O)C(C)O` (stereo not drawn), the growth inhibition in experiment [1] was -27.8%; in experiment [2], -18.8%; in experiment [3], -15.2%; in experiment [4] it was -0.95%; in experiment [5], -21.4%; in experiment [6], -21.1%.
For the compound `O=Cc1cc2c(cc1Br)OCO2`, the growth inhibition in experiment [1] was 39.7%; in experiment [2], 16.1%; in experiment [3], 22.3%; in experiment [4], 10.2%; in experiment [5], -25.6%; in experiment [6], 8.3%.
With `COCn1cnc2c(ccn2C2OC(CO)C(O)C2O)c1=O` (stereo not drawn), the growth inhibition in experiment [1] was -25.4%; in experiment [2], 0%; in experiment [3] it was -8.9%; in experiment [4], -2.1%; in experiment [5], 4%; in experiment [6], 4.55%.
Take `CC(OC(C)(C)C)C(NC(=O)OCC1c2ccccc2-c2ccccc21)C(=O)NC(Cc1ccccc1)C(=O)OCc1ccccc1` (stereo not drawn) (Fmoc-Thr(tBu)-Phe-OBn; configuration not given here): the growth inhibition in experiment [1] was -32.2%; in experiment [2], -7.7%; in experiment [3], -4.5%; in experiment [4], -15.7%; in experiment [5] it was -18.6%; in experiment [6], 0.45%.
As for `COc1ccc(Cl)cc1NC(=O)Nc1cc(C)ccc1Cl`, the growth inhibition in experiment [1] was -8.35%; in experiment [2], 25.8%; in experiment [3] it was 27.4%; in experiment [4], -25.2%; in experiment [5], 28.8%; in experiment [6], 9.9%.
For `COc1ccc(C(=O)c2ccccc2)c(N)c1`, the growth inhibition was 11.2% in experiment [1]; 13.1% in experiment [2]; -2.4% in experiment [3]; -18.9% in experiment [4]; -17.9% in experiment [5]; 10.4% in experiment [6].
On to `O=C1OC(c2ccc(Cl)cc2)=C/C1=C/c1ccccc1O`, for which the growth inhibition in experiment [1] was -15.8%; in experiment [2], 4.75%; in experiment [3] it was -1.15%; in experiment [4], -47.7%; in experiment [5], -0.65%; in experiment [6], 5.05%.
For `O=C(NN1C(=O)CS(=O)(=O)C1c1ccc(C(F)(F)F)cc1)c1ccncc1` (stereo not drawn), the growth inhibition is -10.7% in experiment [1]; 2.2% in experiment [2]; 5.8% in experiment [3]; 8.8% in experiment [4]; 1.05% in experiment [5]; 7.75% in experiment [6].
Consider `CCCCCCCCCCCOC(=O)CCl`, for which the growth inhibition was 1.4% in experiment [1]; -13% in experiment [2]; -16.9% in experiment [3]; -12.3% in experiment [4]; -12.8% in experiment [5]; -7.4% in experiment [6].
As for `O=c1c2c(sc3ccccc13)CCC2`, the growth inhibition in experiment [1] is 1.95%; in experiment [2], 18.6%; in experiment [3], -1.55%; in experiment [4] it was 46.9%; in experiment [5] it was -11.8%; in experiment [6], -0.9%.
`O=C(Nc1ccc2ccccc2c1)c1ccc(Cl)c(Cl)c1`: the growth inhibition was -5% in experiment [1]; 29.6% in experiment [2]; 24.9% in experiment [3]; -6.8% in experiment [4]; 18.9% in experiment [5]; 27.4% in experiment [6].
For `COC(=O)c1cc(Cl)c(C(=O)OC)cc1Cl`, the growth inhibition in experiment [1] was 4.1%; in experiment [2], 3%; in experiment [3] it was 3.85%; in experiment [4] it was 0.6%; in experiment [5] it was 7.4%; in experiment [6], 8.6%.
For `CC(=O)c1cccc(NC(=O)Nc2cccc(C)n2)c1`, the growth inhibition is -9.55% in experiment [1]; 32.8% in experiment [2]; 11.9% in experiment [3]; -24.6% in experiment [4]; 8.55% in experiment [5]; 12.6% in experiment [6].
With `O=N/C(=C(\c1ccccc1)N1CCOCC1)c1ccccc1`, the growth inhibition in experiment [1] is -10.2%; in experiment [2] it was 11.8%; in experiment [3], 9.6%; in experiment [4] it was -2.45%; in experiment [5], -20.6%; in experiment [6] it was 6.45%.
